# Compound activity (PubChem BioAssay)
# Nrf2 inh: inhibitors of Nrf2 signaling | A549 ARE-Fluc reporter, luciferase luminescence, 18-24 h | Potency, µM (titrated, usually from 46 µM), actives largely listed as inhibitors | 360,000 tested, 2.1% active | AID 504444; further: nearly all actives have a fitted effect of over 60% in size
#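 Nrf2 activity is the BugLite luminescence, read 15 min after reagent at room temperature, following CellTiter-Fluor cytotoxicity readout (30 min, 37C). Compound titrations were applied for 18-24 h to 5000 A549 ARE_Fluc cells/well in 5% FBS OPTI-MEM.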
# A549 tox: kills or reduces viability of A549 cells in Nrf2 counter-screen; A549 ARE-Fluc cells, CellTiter-Fluor viability, 18-24 h; Potency, µM (doses to about 46 µM), most hits filed as inhibitors; 390,000 tested, 0.16% active
#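 A549 ARE-Fluc cells in 5% FBS OPTI-MEM, 5000 cells/well, rested 2 h then exposed to compounds in concentration-response for 18-24 h at 37 °C. Viability by CellTiter-Fluor fluorescence (Ex 405/Em 525) after 30 min; luciferase luminescence (BugLite, 15 min, RT) read afterwards.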
# p53 reactivator: restores transcriptional activity of mutant p53; H1299 p53-A138V BP100-luciferase reporter, luminescence, 24 h; Potency, µM (titrated, usually from 92.2 µM), usual class: activators; 320,000 tested, 0.063% active; further: nearly all actives have a fitted effect of over 45% in size
#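 p53-null H1299 cells stably carrying temperature-sensitive p53-A138V and a BP100-luciferase reporter were pinned with compounds (4-point, 1:5 series) and held 24 hrs at 37 deg C. Luminescence was read 10 min after detection reagent.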
# BRCA1 expr act: activators of BRCA1 expression. MCF7-BRCA1-FFLuc reporter, luminescence, 48 h; response scale: scaled: vehicle 0%, 10 µM genistein 100%. Potency, µM (doses to about 46.1 µM), most hits filed as activators. 380,000 tested, 1.1% active; further: nearly all actives have a fitted effect of over 80% in size
#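 First, MCF7-BRCA1-FFLuc cells (2000/well) attach for 2 h; next, compounds are pin-added and incubated 48 h at 37 °C; finally, luciferase reagent is added and luminescence read after 15 min.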
# Nrf2 activator: Nrf2 pathway activation; AREc32 ARE-luciferase reporter (MCF7-derived line), luminescence, 24 h; Potency, µM (titrated, usually from 46.1 µM), actives largely listed as activators; 410,000 tested, 0.31% active; AID 624171; further: nearly all actives have a fitted effect of over 65% in size
#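 For detection, Steady-Glo was added and plates sat 30 min at RT; before that, AREc32_Fluc cells grown overnight in OPTI-MEM/5% FBS had been treated with 23 nL compound for 24 hr at 37 deg C.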
# IL2 activator: IL-2 activation | IL-2 activation reporter assay, cell-based qHTS; stimulated with anti-CD3/CD4/CD28 beads; in transgenic mouse T cells | AID 652025 | 360,000 tested, 0.065% active | activation, % (series mostly up to about 46 µM); in the data active means activation above about 50%; inconclusive means mostly about 30% to 49%
#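 Readout: EGFP and DsRed signals by fluorescent plate cytometry. Unstimulated transgenic mouse T cells received compound 60 min before antibody-bead stimulation, then incubated 18 h at 37 degrees C.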
# A number is an active result; . = inactive; ? = inconclusive; / = not tested or not shown; ! = not active in a repeat; [ ] = dose if it differs, or a comment. This is a sample that favours compounds with a hit; in the whole collection about 3.2% have one here. Unless noted, the call rests on the fitted dose curve; in most records, active means well fitted curve in the direction sought with a large enough effect; inconclusive means small, poorly fitted or top-dose-only effect, or another doubt; inactive means no such curve, though single readings can be large; an effect the other way counts as inactive or inconclusive.
SMILES,Nrf2 inh,A549 tox,p53 reactivator,BRCA1 expr act,Nrf2 activator,IL2 activator
CN1C2=CC=CC=CC2=[N+](C)C12C([N+](=O)[O-])=CC(=[N+]([O-])[O-])C=C2[N+](=O)[O-] (stereo unspecified),.,.,?,.,?,.
Cc1ccc(S(=O)(=O)c2cn(CC(=O)Nc3ccc4c(c3)OCO4)c3ccccc3c2=O)cc1C,.,.,/,.,.,/
CC(C)(C)OC(=O)Cc1nnc(-c2cc3ccccc3[nH]2)o1,?,.,/,/,/,/
COc1cccc(/C=N/n2c(N)nc3ccccc32)c1OC,.,.,.,10µM,.,.
Cc1ccc(NCC(=O)N/N=C\c2ccc([N+](=O)[O-])o2)cc1,20.6µM,?,.,.,.,.
CCCc1cc(=O)oc2c3c(cc(OCC(=O)NCc4ccncc4)c12)OC(C)(C)CC3,12µM,?,/,.,.,.
CC(C)c1cc(C(=O)NC2CCCCC2)no1,.,.,?,8.91µM,.,.
Cc1ccc2nc(N/N=C\c3ccc([N+](=O)[O-])o3)nc(-c3ccccc3)c2c1,?,23µM,.,.,.,.
Cn1cc([C@]2(O)C(=O)Nc3ccc(Br)cc32)c2ccccc21,/,/,/,/,/,.
CCCc1c(C(=O)N/N=C(\C)c2ccccc2O)nnn1-c1nonc1N,/,/,/,.,.,.
CCc1ccc(/C=C2/SC(=S)N(CCC(=O)Nc3cccnc3)C2=O)cc1,.,.,/,.,.,53.6
O=S(=O)(Nc1cccc2cccnc12)c1ccc2ccccc2c1,5.2µM,.,/,.,/,/
COc1ccc(C)cc1-n1nnnc1SCc1cc(=O)n2cc(C)ccc2n1,13µM,.,.,.,.,.
O=C(NC1CC1)c1ccc(-c2cnc3cccnn23)cc1,/,/,/,7.94µM,.,.
CCn1nc(C(=O)Nc2nc(-c3ccccn3)cs2)c2ccccc2c1=O,?,.,.,.,.,.
COc1ccc(-c2ccn(-c3cccc(F)n3)n2)cc1,?,?,?,3.16µM,.,.
Cc1ccc(-c2nnn(CCC(=O)NC(C)(C)C)n2)cc1,.,.,?,14µM,.,.
COc1cc(-c2nn3c(-c4cc(-c5ccccc5)n[nH]4)nnc3s2)cc(OC)c1OC,21µM,?,/,.,/,/
CCCC(=O)Nc1ccc(C(=O)COC(=O)C2CC2)cc1,.,.,?,10µM,.,.
COc1ccc(NC(=O)Cn2c(=O)n(CCc3ccccc3)c(=O)c3sc4ccccc4c32)cc1,?,.,/,.,.,/
CCN(CC)c1ccc2cc(C(C)=O)c(=O)oc2c1,?,?,?,.,.,.
Cc1ccc(CNC(=O)c2cnc3c(-c4ccc(F)cc4)c(C)nn3c2C)o1,.,.,/,/,.,/
O=C(CSc1c2c(nc3ccccc13)CCC2)Nc1ccc(F)cc1,.,.,/,/,?,/
Cc1ccccc1OCC(=O)Nc1nnc(S(=O)(=O)N2CCCCCC2)s1,.,.,/,/,.,/
Fc1cccc(-c2nnn3c2nc(NC2CCCCC2)c2ccccc23)c1,.,.,/,.,.,/
SMILES,Nrf2 inh,A549 tox,p53 reactivator,BRCA1 expr act,Nrf2 activator,IL2 activator
Cc1ccc(S(=O)(=O)Nc2ccc3c(c2)n(C)c(=O)n3C)cc1,?,.,.,.,.,.
CCN(CC)c1ccc(/C=N/Nc2nc3ccccc3[nH]2)c(O)c1,25.9µM,?,17.8µM,.,.,.
COc1cccc2c1cc1c(=O)n(CC(=O)NCc3ccc(N(C)C)cc3)nc(C)n12,.,.,/,/,.,/
CC(=O)c1ccc(NC(=O)c2ccc3c(=O)n4c(nc3c2)CCCCC4)cc1,.,.,.,.,.,.
Cc1ccc(OC(C)c2nnc(N)s2)cc1Cl (stereo unspecified),16µM,.,.,.,.,.
COC(=O)c1c(-c2cccs2)csc1NC(=O)c1ccc(C)cc1,?,.,/,/,.,/
O=C(NCCn1ccc2ccccc21)c1ccc2c(c1)OCO2,?,.,?,2.5µM,.,.
COc1ccc(OC)c(-c2csc(NC(=O)Cc3ccc(F)cc3)n2)c1,?,.,.,.,.,.
COc1ccccc1NC(=O)C(=O)N1N=C(C(C)C)CC1(O)C(F)(F)F (stereo unspecified),23µM,.,.,.,.,.
O=C(Cc1cccs1)N/N=C/C(Cl)=C/c1ccccc1,.,.,.,5.62µM,.,.
O=C(Oc1ccc(=O)n(-c2ccccc2)n1)c1ccc(Cl)cc1,.,.,.,.,.,.
CC(CCc1ccccc1)NC(=O)c1ccc(C(=O)NC(C)CCc2ccccc2)cc1 (stereo unspecified),11.6µM,?,.,.,.,.
Cc1cc(NC(=O)/C(C#N)=C/c2ccc(-c3ccc(SC(F)F)cc3)o2)n(-c2ccccc2)n1,?,.,.,.,.,100
COc1cccc(-c2nnc(NC(=O)c3cccs3)s2)c1,.,.,.,4µM,.,.
Nc1nc(-c2ccc(Oc3ccccc3)cc2)cs1,.,.,.,11.2µM,.,.
Clc1cccc(CNc2ccn3nc(-c4ccco4)cc3n2)c1,/,/,/,.,.,.
CN1CCSc2ccc(C(=O)Nc3cc(F)ccc3F)cc21,?,.,?,12.6µM,.,.
CCn1cc(C(=O)NCCc2ccc(Cl)cc2)c(=O)c2cc(S(=O)(=O)N3CCc4ccccc4C3)ccc21,.,.,/,.,.,/
CN(C)/[N+]([O-])=N\Oc1cc(OC(=O)c2ccc(N)cc2)c([N+](=O)[O-])cc1[N+](=O)[O-],/,/,/,.,/,/
O=S(=O)(c1ccc2c(c1)OCCO2)N1CCN(S(=O)(=O)c2c(F)cccc2F)CC1,.,?,/,/,/,/
CCC(=O)NC(c1ccc(Cl)cc1Cl)c1ccc2cccnc2c1O (stereo unspecified),?,.,/,.,.,.
O=C(c1cc(-c2ccco2)on1)N1CCc2ccccc2C1,?,.,?,.,14µM,.
CC(=O)Nc1ccc(NC(=O)C2Cc3ccccc3N2C(=O)c2ccccc2)cc1 (stereo unspecified),/,.,/,/,.,/
c1ccc(CSCc2cn3ccsc3n2)cc1,?,.,?,8.9µM,.,.
CCc1nnc2c(N3CCN(c4cccc(C)c4)C(C)C3)nc3ccccc3n12 (stereo unspecified),?,.,/,/,.,/
O=c1c(N2CCCCC2)csc2ccc(F)cc12,/,.,/,/,.,/
C(=N\Nc1nc2ccccc2[nH]1)/c1ccc2ncccc2c1,20.6µM,.,.,.,.,.
